Measurements from the supplement of paper PMC6555819.

How the values were obtained:
Test in all cases: PBM binding z-score (relative to random genomic background probes); higher = stronger binding; sequences stand for … in GC…GCGATTGACAGCGTAGAATGAAGG
[1] = tested on: FXR:RXRa (NR concentration 270 nM, RXRa partner concentration 90 nM)
Summary of the method: (§1)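 Binding buffer was PBS pH 7.4 with 2% milk, 0.02% Triton X-100, 1 mM DTT, 0.2 mg/mL BSA and 0.4 mg/ml salmon testes DNA. In it, ligand-free nuclear receptor dimers were incubated 1 h on custom Agilent 4×180K protein-binding microarrays carrying double-stranded probes. Antibodies against each partner (one per run) detected binding, and z-scores were calculated against random background probes after regression normalization of scanned fluorescence.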

[2] = tested on: LXRa:RXRa (NR concentration 270 nM, RXRa partner concentration 90 nM)
Summary of the method: as §1

[3] = tested on: LXRa homodimer (NR concentration 270 nM)
Summary of the method: as §1

[4] = tested on: LXRb:RXRa (NR concentration 270 nM, RXRa partner concentration 90 nM)
Summary of the method: as §1

[5] = tested on: LXRb homodimer (NR concentration 270 nM)
Summary of the method: as §1

[6] = tested on: PPARa:RXRa (NR concentration 270 nM, RXRa partner concentration 90 nM)
Summary of the method: as §1

[7] = tested on: PPARg:RXRa (NR concentration 180 nM, RXRa partner concentration 90 nM)
Summary of the method: as §1

[8] = tested on: PPARg:RXRa 270nM:90nM, anti-RXR (NR concentration 270 nM, RXRa partner concentration 90 nM)
Summary of the method: as §1

[9] = tested on: PPARg:RXRa 30nM:10nM, anti-RXR (NR concentration 30 nM, RXRa partner concentration 10 nM)
Summary of the method: as §1

[10] = tested on: PPARg:RXRa 90nM:30nM, anti-RXR (NR concentration 90 nM, RXRa partner concentration 30 nM)
Summary of the method: as §1

[11] = tested on: PPARg:RXRa DBDmut IVT, anti-RXR (DBD mutation: RXRa K156A/R161A, NR concentration 270 nM, RXRa partner concentration 90 nM)
Summary of the method: as §1

[12] = tested on: PPARg:RXRa IVT, anti-PPARg (NR concentration 270 nM, RXRa partner concentration 90 nM)
Summary of the method: as §1

[13] = tested on: PPARg DBDmut:RXRa IVT, anti-PPARg (DBD mutation: PPARg1 K132A/R137A, NR concentration 270 nM, RXRa partner concentration 90 nM)
Summary of the method: as §1

[14] = tested on: PPARg DBDmut IVT, anti-PPARg (DBD mutation: PPARg1 K132A/R137A, NR concentration 270 nM)
Summary of the method: as §1

[15] = tested on: PPARg homodimer (NR concentration 180 nM)
Summary of the method: as §1

[16] = tested on: PXR:RXRa (NR concentration 270 nM, RXRa partner concentration 90 nM)
Summary of the method: as §1

[17] = tested on: PXR homodimer (NR concentration 270 nM)
Summary of the method: as §1

[18] = tested on: RARa:RXR (NR concentration 270 nM, RXRa partner concentration 90 nM)
Summary of the method: as §1

[19] = tested on: RARa homodimer (NR concentration 270 nM)
Summary of the method: as §1

[20] = tested on: RARb:RXRa (NR concentration 270 nM, RXRa partner concentration 90 nM)
Summary of the method: as §1

Row | Sequence | PBM binding z-score [1] | PBM binding z-score [2] | PBM binding z-score [3] | PBM binding z-score [4] | PBM binding z-score [5] | PBM binding z-score [6] | PBM binding z-score [7] | PBM binding z-score [8] | PBM binding z-score [9] | PBM binding z-score [10] | PBM binding z-score [11] | PBM binding z-score [12] | PBM binding z-score [13] | PBM binding z-score [14] | PBM binding z-score [15] | PBM binding z-score [16] | PBM binding z-score [17] | PBM binding z-score [18] | PBM binding z-score [19] | PBM binding z-score [20]
1 | ACCTCTAGGTAAGACTCAGTTCAGTGAAGAACGC | -0.0705 | -0.143 | -0.072 | -0.301 | 0.0183 | -0.0817 | 0.0418 | 0.031 | -0.00405 | -0.257 | 1.32 | 0.243 | -0.124 | -0.421 | 0.121 | 0.405 | 0.515 | 0.112 | -0.37 | -0.0918
2 | CCTATTGGGCCATCAGGTCATTGATATCAACGTT | 1.84 | 1.28 | 1.09 | 1.42 | -0.199 | 2.25 | 1.29 | 2.49 | 0.897 | 1.88 | 3.63 | 3.39 | 0.758 | 0.0799 | 1.42 | 1.84 | 0.775 | 2 | 0.136 | 2.25
3 | CGAACTAGGTCATCCAGGACAGCGAATACATTGA | 4.51 | 2.55 | 0.58 | 2.07 | -0.199 | 4.82 | 7.57 | 6.41 | 4.29 | 5.78 | 8.26 | 8.15 | 1.97 | 1.48 | 1.78 | 1.78 | 1.09 | 2.33 | -0.0811 | 3.81
4 | AGCGAAAGGTCGTGAGGTGAGTATACAGAAAGGC | 5.99 | 3.84 | -0.142 | 3.17 | -0.2 | 5.26 | 4.55 | 4.97 | 1.84 | 3.25 | 0.425 | 2.63 | 0.478 | 1.08 | 1.38 | 2.81 | 0.0715 | 3.96 | 0.217 | 4.29
5 | GTTGCTAGGTCAACTGATGGTCAGCTAAAGCTCG | 4.29 | 3.62 | 0.729 | 2.08 | 0.507 | 3.96 | 3.38 | 3.96 | 0.825 | 2.71 | 5.15 | 4.94 | 1.14 | -0.255 | 1.33 | 1.47 | -0.554 | 3.03 | -0.133 | 4.26
6 | CCGACTGGGGCATAAGGTCACCATAAGCCAGCCC | 3.25 | 3.18 | 0.732 | 2.78 | -0.819 | 4.02 | 4.56 | 4.89 | 2.53 | 4.9 | 2.94 | 4.43 | 0.997 | 0.485 | 6.12 | 3.81 | 0.594 | 5.16 | 2.35 | 3.84
7 | CAAACTAGGGCAAAGGTCAAAGTCGAGCCAACCA | 7.07 | 6.32 | 4.3 | 6.01 | 1.82 | 7.48 | 13.2 | 10.9 | 12.2 | 12.5 | 7.98 | 8.53 | 3.73 | 2.63 | 4.12 | 5.98 | 1.29 | 7.53 | 1.54 | 5.15
